# PubChem BioAssay (NCI)
# About 79,000 compounds went through this panel and 15% of them were active in at least one assay; those are over-represented in the sample as a whole. Values without a mark were called inactive. The source made the active and inactive calls. No stated cut-off is given here; in the data, active means growth inhibition above about 70%; inactive means the rest.
# Tests used:
# [1] = NCI Yeast Anticancer Drug Screen. Data for the rad52 strain (AID 147);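 further: 0% = growth of vehicle-treated control cultures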; conditions: S. cerevisiae rad52 mutant growth inhibition, hits give high values
# How it was run: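 Inhibition of yeast growth, referenced to vehicle controls, was the measured output for a strain with defective DNA damage repair.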
# [2] = NCI Yeast Anticancer Drug Screen. Data for the wt1 strain (AID 149);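 further: 0% = growth of vehicle-treated wt1 cultures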; conditions: S. cerevisiae wt1 strain (SPY 50644) growth inhibition, hits give high values
# How it was run: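 The wt1 strain was treated with compounds, and growth was compared with vehicle-treated cultures to give inhibition.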
# [3] = NCI Yeast Anticancer Drug Screen. Data for the rad50EPP+ strain (AID 151);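 further: 0% = growth of vehicle-treated control cultures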; conditions: S. cerevisiae rad50 mutant strain, hits give high values
# How it was run: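 Genetically defined yeast (rad50EPP+, DNA damage repair alteration) is grown with compound, and inhibition of growth is expressed relative to vehicle-treated controls.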
# [4] = NCI Yeast Anticancer Drug Screen. Data for the mgt1 strain (AID 153); conditions: S. cerevisiae mgt1 mutant growth inhibition, hits give high values
# How it was run: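 In the mgt1 strain, test compounds were added and growth inhibition was determined relative to vehicle-treated controls.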
# [5] = NCI Yeast Anticancer Drug Screen. Data for the rad50 strain (AID 155);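 further: 0% = growth of vehicle-only cultures of the same strain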; conditions: S. cerevisiae rad50 strain growth inhibition, hits give high values
# How it was run: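 Cells are treated with compound, grown, and their growth is then scored against vehicle-only cultures of the same repair-deficient yeast strain.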
# [6] = NCI Yeast Anticancer Drug Screen. Data for the mec2-1 strain (AID 157); conditions: S. cerevisiae mec2-1 strain, hits give high values
# How it was run: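 Each compound was tested on mec2-1 yeast, a strain altered in DNA damage repair or cell cycle control. Growth inhibition is reported relative to vehicle.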
# [7] = NCI Yeast Anticancer Drug Screen. Data for the rad14 strain (AID 159);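 further: 0% = growth of vehicle-treated control cultures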; conditions: S. cerevisiae rad14 strain growth inhibition, hits give high values
# How it was run: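 Readout: yeast growth inhibition, referenced to vehicle-only cultures. Strain bears a defined alteration in DNA damage repair.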
# [8] = NCI Yeast Anticancer Drug Screen. Data for the sgs1 mgt1 strain (AID 161);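 further: 0% = growth of cultures given vehicle only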; conditions: S. cerevisiae sgs1 mgt1 strain, hits give high values
# How it was run: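 Genetically altered yeast, compound exposure, growth inhibition relative to vehicle.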
# [9] = NCI Yeast Anticancer Drug Screen. Data for the CLN2oe strain (AID 163);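 further: 0% = growth of vehicle-only control cultures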; conditions: S. cerevisiae CLN2oe strain, hits give high values
# How it was run: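 First, the altered yeast strain was treated with each compound; second, its growth was measured; finally, inhibition was derived by comparison with vehicle controls.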
# [10] = NCI Yeast Anticancer Drug Screen. Data for the cln2 rad14 strain (AID 165);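 further: 0% = growth equal to vehicle treated cultures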; conditions: S. cerevisiae cln2 rad14 strain, hits give high values
# How it was run: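 Test compounds were added to cln2 rad14 yeast cultures; inhibition of growth was then determined by comparison with vehicle treatment.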
# [11] = NCI Yeast Anticancer Drug Screen. Data for the bub3 strain (AID 167); conditions: S. cerevisiae bub3 mutant strain, hits give high values
# How it was run: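 Part of a panel of yeast mutants defective in DNA damage repair or cell cycle regulation. Each strain is grown with compound, and inhibition is calculated relative to solvent-treated cultures.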
# [12] = NCI Yeast Anticancer Drug Screen. Data for the wt2 strain (AID 169);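 further: 0% = growth of vehicle-treated yeast cultures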; conditions: S. cerevisiae wt2 strain growth inhibition, hits give high values
# How it was run: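 The panel's yeast strains carry defined changes in DNA repair or cell cycle genes. Each strain is grown with compound, and growth loss is scored relative to vehicle.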
# [13] = NCI Yeast Anticancer Drug Screen. Data for the mlh1 strain (AID 171);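 further: 0% = growth of vehicle-treated control cultures of the same strain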; conditions: S. cerevisiae mlh1 strain growth inhibition, hits give high values
# How it was run: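 Inhibition values reflect reduced yeast growth in the presence of compound, referenced to vehicle controls, using a strain chosen for its alteration in DNA repair or cell cycle control.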
# [14] = NCI Yeast Anticancer Drug Screen. Data for the mlh1 rad18 strain (AID 175); conditions: S. cerevisiae mlh1 rad18 strain growth inhibition, hits give high values
# How it was run: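 Inhibition values reflect reduced growth of mutant yeast versus vehicle-treated controls following compound exposure; the mutations affect DNA damage repair.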
# [15] = NCI Yeast Anticancer Drug Screen. Data for the rad18 strain (AID 177); conditions: S. cerevisiae rad18 mutant growth inhibition, hits give high values
# How it was run: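 Steps: expose repair-mutant yeast to compound; measure growth; express as inhibition relative to vehicle control.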
# [16] = at 5.0 µM (retest, dose inferred, filed as 0.5)
# [17] = at 50.0 µM (retest, dose inferred, filed as 5.0)
smiles,measurement,setting,value
Cc1ccc(NN(NC(=O)OC(C)C)C(=O)OC(C)C)cc1,growth inhibition,[1]; at 1.2 µM,-2%
same,growth inhibition,[1]; at 3.7 µM,-2%
same,growth inhibition,[1]; at 11.0 µM,0%
same,growth inhibition,[1]; at 33.0 µM,8%
same,growth inhibition,[1]; at 100.0 µM,17%
same,growth inhibition,[2]; at 1.2 µM,2%
same,growth inhibition,[2]; at 3.7 µM,7%
same,growth inhibition,[2]; at 11.0 µM,4%
same,growth inhibition,[2]; at 33.0 µM,7%
same,growth inhibition,[2]; at 100.0 µM,11%
same,growth inhibition,[3]; at 1.2 µM,5%
same,growth inhibition,[3]; at 3.7 µM,13%
same,growth inhibition,[3]; at 11.0 µM,25%
same,growth inhibition,[3]; at 33.0 µM,50%
same,growth inhibition,[3]; at 100.0 µM,64%
same,growth inhibition,[4]; at 1.2 µM,0%
same,growth inhibition,[4]; at 3.7 µM,-3%
same,growth inhibition,[4]; at 11.0 µM,1%
same,growth inhibition,[4]; at 33.0 µM,14%
same,growth inhibition,[4]; at 100.0 µM,13%
same,growth inhibition,[5]; at 1.2 µM,-1%
same,growth inhibition,[5]; at 3.7 µM,0%
same,growth inhibition,[5]; [16],3%
same,growth inhibition,[5]; at 11.0 µM,-1%
same,growth inhibition,[5]; at 33.0 µM,8%
same,growth inhibition,[5]; [17],35%
same,growth inhibition,[5]; at 50.0 µM,23.1%
same,growth inhibition,[5]; at 100.0 µM,13%
same,growth inhibition,[6]; at 1.2 µM,3%
same,growth inhibition,[6]; at 3.7 µM,5%
same,growth inhibition,[6]; [16],1%
same,growth inhibition,[6]; at 11.0 µM,8%
same,growth inhibition,[6]; at 33.0 µM,13%
same,growth inhibition,[6]; [17],5%
same,growth inhibition,[6]; at 50.0 µM,6.1%
same,growth inhibition,[6]; at 100.0 µM,15%
same,growth inhibition,[7]; at 1.2 µM,-2%
same,growth inhibition,[7]; at 3.7 µM,-1%
same,growth inhibition,[7]; at 11.0 µM,-1%
same,growth inhibition,[7]; at 33.0 µM,1%
same,growth inhibition,[7]; at 100.0 µM,8%
same,growth inhibition,[8]; [16],15%
same,growth inhibition,[8]; [17],19%
same,growth inhibition,[8]; at 50.0 µM,29.6%
same,growth inhibition,[9]; at 1.2 µM,-3%
same,growth inhibition,[9]; at 3.7 µM,-11%
same,growth inhibition,[9]; at 11.0 µM,-5%
same,growth inhibition,[9]; at 33.0 µM,1%
same,growth inhibition,[9]; at 100.0 µM,5%
same,growth inhibition,[10]; [16],14%
same,growth inhibition,[10]; [17],27%
same,growth inhibition,[10]; at 50.0 µM,28.6%
same,growth inhibition,[11]; at 1.2 µM,-5%
same,growth inhibition,[11]; at 3.7 µM,-3%
same,growth inhibition,[11]; [16],17%
same,growth inhibition,[11]; at 11.0 µM,-1%
same,growth inhibition,[11]; at 33.0 µM,6%
same,growth inhibition,[11]; [17],38%
same,growth inhibition,[11]; at 50.0 µM,2.1%
same,growth inhibition,[11]; at 100.0 µM,17%
same,growth inhibition,[12]; at 1.2 µM,-1%
same,growth inhibition,[12]; at 3.7 µM,-1%
same,growth inhibition,[12]; at 11.0 µM,0%
same,growth inhibition,[12]; at 33.0 µM,7%
same,growth inhibition,[12]; at 100.0 µM,11%
same,growth inhibition,[13]; at 1.2 µM,0%
same,growth inhibition,[13]; at 3.7 µM,2%
same,growth inhibition,[13]; at 11.0 µM,5%
same,growth inhibition,[13]; at 33.0 µM,7%
same,growth inhibition,[13]; at 100.0 µM,8%
same,growth inhibition,[14]; [16],16%
same,growth inhibition,[14]; [17],62%
same,growth inhibition,[14]; at 50.0 µM,78.8% (active)
same,growth inhibition,[15]; at 1.2 µM,-3%
same,growth inhibition,[15]; at 3.7 µM,-4%
same,growth inhibition,[15]; at 11.0 µM,1%
same,growth inhibition,[15]; at 33.0 µM,12%
same,growth inhibition,[15]; at 100.0 µM,21%
Cc1ccc(C2C(Cl)C(=O)N2n2cnc3ccccc3c2=O)cc1 (stereo not drawn),growth inhibition,[1]; at 1.2 µM,6%
same,growth inhibition,[1]; at 3.7 µM,11%
same,growth inhibition,[1]; at 11.0 µM,8%
same,growth inhibition,[1]; at 33.0 µM,9%
same,growth inhibition,[1]; at 100.0 µM,-8%
same,growth inhibition,[2]; at 1.2 µM,8%
same,growth inhibition,[2]; at 3.7 µM,14%
same,growth inhibition,[2]; at 11.0 µM,19%
same,growth inhibition,[2]; at 33.0 µM,6%
same,growth inhibition,[2]; at 100.0 µM,6%
same,growth inhibition,[3]; at 1.2 µM,-13%
same,growth inhibition,[3]; at 3.7 µM,-6%
same,growth inhibition,[3]; at 11.0 µM,-3%
same,growth inhibition,[3]; at 33.0 µM,34%
same,growth inhibition,[3]; at 100.0 µM,51%
same,growth inhibition,[4]; at 1.2 µM,-15%
same,growth inhibition,[4]; at 3.7 µM,-11%
same,growth inhibition,[4]; at 11.0 µM,-23%
same,growth inhibition,[4]; at 33.0 µM,-19%
same,growth inhibition,[4]; at 100.0 µM,-27%
same,growth inhibition,[5]; at 1.2 µM,-2%
same,growth inhibition,[5]; at 3.7 µM,0%
same,growth inhibition,[5]; [16],14%
same,growth inhibition,[5]; at 11.0 µM,-6%
same,growth inhibition,[5]; at 33.0 µM,-6%
same,growth inhibition,[5]; [17],-4%
same,growth inhibition,[5]; at 50.0 µM,-15.2%
same,growth inhibition,[5]; at 100.0 µM,-20%
same,growth inhibition,[6]; at 1.2 µM,-6%
same,growth inhibition,[6]; at 3.7 µM,-12%
same,growth inhibition,[6]; [16],-16%
same,growth inhibition,[6]; at 11.0 µM,-10%
same,growth inhibition,[6]; at 33.0 µM,-11%
same,growth inhibition,[6]; [17],10%
same,growth inhibition,[6]; at 50.0 µM,12.5%
same,growth inhibition,[6]; at 100.0 µM,-15%
same,growth inhibition,[7]; at 1.2 µM,-15%
same,growth inhibition,[7]; at 3.7 µM,-19%
same,growth inhibition,[7]; at 11.0 µM,-9%
same,growth inhibition,[7]; at 33.0 µM,-12%
same,growth inhibition,[7]; at 100.0 µM,-4%
same,growth inhibition,[8]; [16],-4%
same,growth inhibition,[8]; [17],20%
same,growth inhibition,[8]; at 50.0 µM,-0.75%
same,growth inhibition,[9]; at 1.2 µM,-23%
same,growth inhibition,[9]; at 3.7 µM,-43%
same,growth inhibition,[9]; at 11.0 µM,-18%
same,growth inhibition,[9]; at 33.0 µM,-54%
same,growth inhibition,[9]; at 100.0 µM,-20%
same,growth inhibition,[10]; [16],4%
same,growth inhibition,[10]; [17],28%
same,growth inhibition,[10]; at 50.0 µM,6.4%
same,growth inhibition,[11]; at 1.2 µM,-10%
same,growth inhibition,[11]; at 3.7 µM,-7%
same,growth inhibition,[11]; [16],33%
same,growth inhibition,[11]; at 11.0 µM,3%
same,growth inhibition,[11]; at 33.0 µM,46%
same,growth inhibition,[11]; [17],84% (active)
same,growth inhibition,[11]; at 50.0 µM,68.6%
same,growth inhibition,[11]; at 100.0 µM,62%
